We go through nine compounds from the supplement of paper PMC6897291.

Experiment [1] has as its system RIVA. The experiment in a line: growth inhibition by drug alone (1 - RLU/untreated control) (fraction); higher = stronger inhibition. The note with it: 177Lu-lilotomab satetraxetan 0 ug/ml. The method, boiled down:
(§1)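 Compound doses on the pre-printed Selleck Cambridge Cancer Compound library plates were 10/100 nM for RIVA cells and 10/1,000 nM for U-2932 cells, seeded at 3,000 cells/well. Before seeding, cells were washed after 18 h with or without a radiolabelled anti-CD37 antibody conjugate (~600 MBq/mg; 0.5 µg/ml RIVA, 1 µg/ml U-2932). Growth inhibition was derived from RealTime-Glo luminescence relative to untreated no-drug control wells. Readings were taken daily starting on day 3, each after 1 h at 37°C, and each well's RLU was divided by the mean of 48 such wells per plate and subtracted from 1.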

In experiment [2] the test system is U-2932. The experiment in a line: growth inhibition by drug plus 177Lu-lilotomab satetraxetan (1 - RLU/untreated control) (fraction); higher = stronger inhibition. Particulars: 177Lu-lilotomab satetraxetan 1 ug/ml. The method, boiled down:
as §1

Experiment [3] relates to RIVA. The description is as above. Particulars: 177Lu-lilotomab satetraxetan 0.5 ug/ml. Put shortly:
as §1

The subject of experiment [4] is U-2932. Description: growth inhibition by drug alone (1 - RLU/untreated control) (fraction); higher = stronger inhibition. Particulars: 177Lu-lilotomab satetraxetan 0 ug/ml. The method, boiled down:
as §1

Regarding `O=C(O)c1nn(Cc2ccc(Cl)cc2Cl)c2ccccc12` [Lonidamine], the “growth inhibition by drug alone” value in the experiment with RIVA [1] (10 nM, time (day): 3) is 0.0283; in the experiment with RIVA [1] (10 nM, time (day): 4), 0.0585; with RIVA [1] (10 nM, time (day): 5), 0.0114; in the experiment with RIVA [1] (10 nM, time (day): 6), -0.393; in the experiment with RIVA [1] (100 nM, time (day): 3), -0.419; with RIVA [1] (100 nM, time (day): 4), -0.301. Further, the “growth inhibition by drug alone” value in the experiment on RIVA [1] (100 nM, time (day): 5) was -0.332; in the experiment with RIVA [1] (100 nM, time (day): 6), -0.381. Besides, the “growth inhibition by drug plus 177Lu-lilotomab satetraxetan” value is 0.0325 in the experiment on U-2932 [2] (10 nM, time (day): 3); 0.0863 in the experiment on U-2932 [2] (10 nM, time (day): 4); 0.132 in the experiment with U-2932 [2] (10 nM, time (day): 5); 0.173 with U-2932 [2] (10 nM, time (day): 6); 0.0882 in the experiment on U-2932 [2] (1000 nM, time (day): 3); 0.147 in the experiment on U-2932 [2] (1000 nM, time (day): 4). The “growth inhibition by drug plus 177Lu-lilotomab satetraxetan” value worked out at 0.167 in the experiment with U-2932 [2] (1000 nM, time (day): 5); 0.244 in the experiment on U-2932 [2] (1000 nM, time (day): 6); 0.616 in the experiment on RIVA [3] (10 nM, time (day): 3); 0.624 with RIVA [3] (10 nM, time (day): 4); 0.644 with RIVA [3] (10 nM, time (day): 5); 0.656 in the experiment on RIVA [3] (10 nM, time (day): 6). For the same compound, the “growth inhibition by drug plus 177Lu-lilotomab satetraxetan” value in the experiment on RIVA [3] (100 nM, time (day): 3) was found to be 0.309; in the experiment with RIVA [3] (100 nM, time (day): 4) it was 0.446; in the experiment on RIVA [3] (100 nM, time (day): 5), 0.459; with RIVA [3] (100 nM, time (day): 6), 0.45.
In the case of `O=P1(N(CCCl)CCCl)NCCCO1` (centres undefined) [Cyclophosphamide monohydrate], the “growth inhibition by drug plus 177Lu-lilotomab satetraxetan” value with U-2932 [2] (10 nM, time (day): 3) was -0.0289; in the experiment with U-2932 [2] (10 nM, time (day): 4), -0.00591; in the experiment on U-2932 [2] (10 nM, time (day): 5), 0.0126; in the experiment with U-2932 [2] (10 nM, time (day): 6) it was 0.184; in the experiment with U-2932 [2] (1000 nM, time (day): 3) it was -0.0442; in the experiment with U-2932 [2] (1000 nM, time (day): 4) it was 0.00578. Also, the “growth inhibition by drug plus 177Lu-lilotomab satetraxetan” value amounted to 0.00582 in the experiment on U-2932 [2] (1000 nM, time (day): 5) and 0.0795 in the experiment with U-2932 [2] (1000 nM, time (day): 6).
For the compound `CC(O)(CS(=O)(=O)c1ccc(F)cc1)C(=O)Nc1ccc(C#N)c(C(F)(F)F)c1` (centres undefined) [Bicalutamide (Casodex)], the “growth inhibition by drug plus 177Lu-lilotomab satetraxetan” value was 0.0109 in the experiment on U-2932 [2] (10 nM, time (day): 3); 0.0278 in the experiment on U-2932 [2] (10 nM, time (day): 4); 0.0445 in the experiment with U-2932 [2] (10 nM, time (day): 5); 0.0662 in the experiment with U-2932 [2] (10 nM, time (day): 6); -0.0729 in the experiment with U-2932 [2] (1000 nM, time (day): 3); 0.0514 with U-2932 [2] (1000 nM, time (day): 4). The “growth inhibition by drug plus 177Lu-lilotomab satetraxetan” value in the experiment with U-2932 [2] (1000 nM, time (day): 5) is 0.0207; with U-2932 [2] (1000 nM, time (day): 6) it was -0.0101.
For `Cc1cc2c(C(C)C)c(O)c(O)c(C=O)c2c(O)c1-c1c(C)cc2c(C(C)C)c(O)c(O)c(C=O)c2c1O` [Gossypol], the “growth inhibition by drug plus 177Lu-lilotomab satetraxetan” value in the experiment with U-2932 [2] (10 nM, time (day): 3) was -0.115; in the experiment with U-2932 [2] (10 nM, time (day): 4) it was -0.0678; in the experiment with U-2932 [2] (10 nM, time (day): 5) it was -0.0445; with U-2932 [2] (10 nM, time (day): 6), 0.0445; with U-2932 [2] (1000 nM, time (day): 3) it was -0.0917; in the experiment on U-2932 [2] (1000 nM, time (day): 4) it was -0.0427. For the same compound, the “growth inhibition by drug plus 177Lu-lilotomab satetraxetan” value in the experiment with U-2932 [2] (1000 nM, time (day): 5) is -0.011; in the experiment on U-2932 [2] (1000 nM, time (day): 6), 0.0745.
`N[C@@H](Cc1ccc(N(CCCl)CCCl)cc1)C(=O)O` [Melphalan]: the “growth inhibition by drug alone” value with U-2932 [4] (10 nM, time (day): 3) was 0.0288; in the experiment on U-2932 [4] (10 nM, time (day): 4) it was 0.0447; in the experiment with U-2932 [4] (10 nM, time (day): 5) it was -0.0175; in the experiment on U-2932 [4] (10 nM, time (day): 6) it was -0.0774; with U-2932 [4] (1000 nM, time (day): 3), -0.0212; with U-2932 [4] (1000 nM, time (day): 4) it was 0.00786. For the same compound, the “growth inhibition by drug alone” value in the experiment with U-2932 [4] (1000 nM, time (day): 5) is -0.0265; with U-2932 [4] (1000 nM, time (day): 6) it was -0.169; with RIVA [1] (10 nM, time (day): 3) it was -0.0205; with RIVA [1] (10 nM, time (day): 4) it was 0.000425; in the experiment on RIVA [1] (10 nM, time (day): 5), -0.0866; in the experiment on RIVA [1] (10 nM, time (day): 6), -0.459. Also, the “growth inhibition by drug alone” value in the experiment with RIVA [1] (100 nM, time (day): 3) was -0.259; in the experiment with RIVA [1] (100 nM, time (day): 4), -0.175; in the experiment with RIVA [1] (100 nM, time (day): 5), -0.164; with RIVA [1] (100 nM, time (day): 6), -0.265. The “growth inhibition by drug plus 177Lu-lilotomab satetraxetan” value in the experiment on U-2932 [2] (10 nM, time (day): 3) stood at 0.0197; in the experiment with U-2932 [2] (10 nM, time (day): 4), 0.0283; in the experiment with U-2932 [2] (10 nM, time (day): 5), 0.0541; in the experiment with U-2932 [2] (10 nM, time (day): 6), 0.143; in the experiment on U-2932 [2] (1000 nM, time (day): 3) it was 0.00364; in the experiment with U-2932 [2] (1000 nM, time (day): 4), 0.0898. For the same compound, the “growth inhibition by drug plus 177Lu-lilotomab satetraxetan” value in the experiment on U-2932 [2] (1000 nM, time (day): 5) worked out at 0.0598; with U-2932 [2] (1000 nM, time (day): 6) it was 0.0846.
`N.N.[Cl][Pt][Cl]` [Cisplatin]: the “growth inhibition by drug plus 177Lu-lilotomab satetraxetan” value with U-2932 [2] (10 nM, time (day): 3) is 0.000302; in the experiment with U-2932 [2] (10 nM, time (day): 4) it was 0.0521; in the experiment with U-2932 [2] (10 nM, time (day): 5), 0.0625; in the experiment with U-2932 [2] (10 nM, time (day): 6), 0.172; in the experiment on U-2932 [2] (1000 nM, time (day): 3) it was -0.00976; with U-2932 [2] (1000 nM, time (day): 4) it was 0.0376. Besides, the “growth inhibition by drug plus 177Lu-lilotomab satetraxetan” value came out at 0.065 with U-2932 [2] (1000 nM, time (day): 5) and 0.206 with U-2932 [2] (1000 nM, time (day): 6).
With `CN(C)CCN(C)CCc1ccc(Cl)c(Cl)c1`, the “growth inhibition by drug plus 177Lu-lilotomab satetraxetan” value in the experiment with U-2932 [2] (10 nM, time (day): 3) is -0.0419; with U-2932 [2] (10 nM, time (day): 4), -0.0108; in the experiment with U-2932 [2] (10 nM, time (day): 5) it was -0.00129; in the experiment on U-2932 [2] (10 nM, time (day): 6), 0.0756; in the experiment with U-2932 [2] (1000 nM, time (day): 3), -0.131; with U-2932 [2] (1000 nM, time (day): 4), -0.0418. The “growth inhibition by drug plus 177Lu-lilotomab satetraxetan” value in the experiment with U-2932 [2] (1000 nM, time (day): 5) was -0.0272; in the experiment with U-2932 [2] (1000 nM, time (day): 6), -0.0418.
Take `CCC1(c2ccc(N)cc2)CCC(=O)NC1=O` (centres undefined) [Aminoglutethimide (Cytadren)]: the “growth inhibition by drug plus 177Lu-lilotomab satetraxetan” value in the experiment on U-2932 [2] (10 nM, time (day): 3) is -0.0302; with U-2932 [2] (10 nM, time (day): 4) it was 0.0116; in the experiment on U-2932 [2] (10 nM, time (day): 5), 0.0252; with U-2932 [2] (10 nM, time (day): 6), 0.0218; with U-2932 [2] (1000 nM, time (day): 3) it was -0.00688; in the experiment with U-2932 [2] (1000 nM, time (day): 4), 0.0339. In addition, the “growth inhibition by drug plus 177Lu-lilotomab satetraxetan” value with U-2932 [2] (1000 nM, time (day): 5) was determined as 0.0642; in the experiment on U-2932 [2] (1000 nM, time (day): 6) it was 0.126.
`C=C1C[C@@H]2[C@H](CC[C@]3(C)C(=O)CC[C@@H]23)[C@@]2(C)C=CC(=O)C=C12` [Exemestane]: the “growth inhibition by drug plus 177Lu-lilotomab satetraxetan” value in the experiment with U-2932 [2] (10 nM, time (day): 3) was 0.052; in the experiment with U-2932 [2] (10 nM, time (day): 4), 0.106; in the experiment with U-2932 [2] (10 nM, time (day): 5) it was 0.138; in the experiment on U-2932 [2] (10 nM, time (day): 6) it was 0.169; in the experiment with U-2932 [2] (1000 nM, time (day): 3), -0.0113; with U-2932 [2] (1000 nM, time (day): 4), 0.0549. Besides, the “growth inhibition by drug plus 177Lu-lilotomab satetraxetan” value was found to be 0.0989 with U-2932 [2] (1000 nM, time (day): 5) and 0.179 with U-2932 [2] (1000 nM, time (day): 6).
